Source: PubChem BioAssay
Shown are actives, neighbours in structure and some others; about 0.88% of the full set was active somewhere.
BLM helicase inh: qHTS Assay for Inhibitors of Bloom's syndrome helicase (BLM). recombinant BLM DNA unwinding, fluorescence dequenching. Potency, µM (titrated, usually from 56.1 µM), hits mostly inhibitors. 0.2% of 350,000 active. AID 2528, 2010; note: nearly all actives have a fitted effect of over 35% in size
APE1 inh-1: qHTS Assay for Inhibitors of the Human Apurinic/apyrimidinic Endonuclease 1 (APE1); Potency, µM (highest dose often 65.8 µM), most hits filed as inhibitors; recombinant APE1, TAMRA/BHQ-2 abasic DNA cleavage fluorescence; 0.35% of 350,000 active; note: nearly all actives have a fitted effect of over 55% in size
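APE1 at 0.75 nM final was preincubated with compound 15 min at room temperature, then 50 nM double-stranded THF abasic-site substrate (5'-TAMRA/3'-BHQ-2) was added. Fluorescence (ex 525/em 598 nm) was read kinetically; third-minus-first read gave activity.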
KAT2A inh: qHTS Assay for Inhibitors of GCN5L2; GCN5L2 HAT assay, ThioGlo1 CoA-SH fluorescence; Potency, µM (series often up to 58.9 µM), actives largely listed as inhibitors; 0.21% of 390,000 active
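Titration-based screen in which CoA formation is detected via maleimide probe ThioGlo1 (50uM) turning fluorescent on thiol reaction; substrates H3(1-25) 75uM and acetyl-CoA 70uM, GCN5L2 20nM, 20 min incubation at room temperature.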
ERG-DNA inh: qHTS for Small Molecule Inhibitors of the ERG Ets/DNA interaction. Transcriptional regulator ERG (Homo sapiens), P11308. fluorescence polarization, His-ERG Ets domain / labelled DNA. Potency, µM (titrated, usually from 76.9 µM), actives largely listed as inhibitors. 0.028% of 370,000 active. AID 624246, 2012; active = well fitted inhibition curve with a large enough effect in the polarisation, with a control signal flat; inconclusive = small, poorly fitted or top-dose-only effect, or effect the other way, or a change in a side signal; inactive = no such curve, though single readings can be large or run the other way; the % refers to the polarisation;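 note: polarization taken with two DNA probes labelled with fluorescein and Texas red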
Target sequence (P11308 whole entry, looked up, the tested form may be a part): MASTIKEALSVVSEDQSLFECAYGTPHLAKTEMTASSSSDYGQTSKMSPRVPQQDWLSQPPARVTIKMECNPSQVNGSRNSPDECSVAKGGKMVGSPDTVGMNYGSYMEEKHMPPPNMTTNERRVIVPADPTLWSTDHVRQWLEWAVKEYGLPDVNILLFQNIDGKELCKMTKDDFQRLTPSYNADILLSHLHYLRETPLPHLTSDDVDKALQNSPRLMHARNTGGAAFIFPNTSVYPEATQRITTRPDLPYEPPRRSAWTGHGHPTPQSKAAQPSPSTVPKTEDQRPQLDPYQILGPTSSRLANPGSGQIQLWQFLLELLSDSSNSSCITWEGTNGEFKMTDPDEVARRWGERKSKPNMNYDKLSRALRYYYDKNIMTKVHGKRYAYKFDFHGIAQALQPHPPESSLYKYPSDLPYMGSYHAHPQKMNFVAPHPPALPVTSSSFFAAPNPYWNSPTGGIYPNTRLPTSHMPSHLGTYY
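His-tagged ERG Ets domain (1 uM in the protein solution; 300mM KCl, 50mM Tris-HCl, 1mM EDTA, 1mM DTT, pH 7.5) received compound, then a probe mix of 5 nM fluorescein-DNA and 100nM Texas-615-DNA. Fluorescence polarization was read for both dyes.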
WRN inhibitor: qHTS for Inhibitors of WRN Helicase. Bifunctional 3'-5' exonuclease/ATP-dependent helicase WRN (Homo sapiens), Q14191. 0.46% of 360,000 active. AID 651768, 2012. Potency, µM (top dose mostly 114 µM), usual class: inhibitors. WRN helicase unwinding, fluorescent forked duplex, kinetic; note: nearly all actives have a fitted effect of over 55% in size
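Kinetic red-fluorescence monitoring (525/598 nm) tracks WRN helicase activity after 100 nM fluorophore-quencher forked duplex and 2 mM ATP are added to 20 nM enzyme pretreated 15 min at room temperature with compound.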
RECQ1 helicase: qHTS Assay for Inhibitors of RecQ-Like Dna Helicase 1 (RECQ1); 0.54% of 240,000 active; Potency, µM (top dose mostly 57.3 µM), hits mostly inhibitors; ATP-dependent DNA helicase Q1 (Homo sapiens), P46063; RECQ1 DNA unwinding, red fluorescence kinetic read; note: nearly all actives have a fitted effect of over 30% in size
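RECQ1T1 50 nM; forked duplex (20 bp + 30-nt ss tails) 200 nM, ATP 2 mM final; pH 8.0, 2 mM MgCl2, 2.5 ug/ml poly(dI-dC); 15 min compound preincubation; discontinuous kinetic read over 2 h at RT.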
APE1 dye cs: Counterscreen for APE1 Inhibitors: Fluorescent Dye Displacement Assay | AID 2564, 2010 | Potency, µM (titrated, usually from 28.5 µM), usual class: inhibitors | DNA fluorescent dye displacement counterscreen, fluorescence | shares compounds with APE1 inh-1 | 7% of 480 active;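 note: loss of thiazole orange fluorescence as the dye is displaced from duplex DNA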
EndoIV counter: Counterscreen for APE1 Inhibitors: qHTS Assay for Inhibitors of Endonuclease IV | E. coli Endo IV, fluorogenic AP-site DNA cleavage | AID 2565, 2010 | shares compounds with APE1 inh-1 | Potency, µM (doses to about 27.1 µM), usual class: inhibitors | 4% of 560 active
APE1 inh-2: Confirmation qHTS Assay for Inhibitors of the Human Apurinic/apyrimidinic Endonuclease 1 (APE1) | AID 2572, 2010 | 44% of 750 active | shares compounds with APE1 inh-1 | purified APE1, fluorogenic abasic-site DNA cleavage | Potency, µM (doses to about 57.1 µM), usual class: inhibitors; note: nearly all actives have a fitted effect of over 30% in size
APE1 FP: qHTS FP-Based Assay for Inhibitors of the Human Apurinic/apyrimidinic Endonuclease 1 (APE1); AID 2573, 2010; Potency, µM (highest dose often 28.5 µM), actives largely listed as inhibitors; shares compounds with APE1 inh-1; APE1 binding to TAMRA-labelled double-stranded DNA, fluorescence polarization displacement; 7% of 480 active
Each line names hits and unclear results; the compound was inactive in the other large screens (follow-up assays come after a bar, where shown). Unless noted, calls come from the whole dose curve; as a rule, active = well fitted curve in the direction sought with a large enough effect; inconclusive = small, poorly fitted or top-dose-only effect, or another doubt; inactive = no such curve, though single readings can be large; an effect the other way counts as inactive or inconclusive.

O=C(CSc1nnc(SCc2ccccc2)s1)N/N=C/C=C\c1ccco1	BLM helicase inh 18µM, APE1 inh-1 18µM, WRN inhibitor inconclusive, RECQ1 helicase 25µM | APE1 dye cs 13µM | EndoIV counter inactive | APE1 inh-2 13µM | APE1 FP inconclusive
CC(=O)c1ccc(NC(=O)CSc2ccsc2[N+](=O)[O-])cc1	APE1 inh-1 inconclusive, WRN inhibitor inconclusive, RECQ1 helicase inconclusive | APE1 dye cs inconclusive | EndoIV counter inactive | APE1 inh-2 3.5µM | APE1 FP inactive
OCCN(Cc1ccccc1)Cc1cccc(Cl)c1Cl	none (no result: ERG-DNA inh) | APE1 inh-2 inconclusive
O=c1cc(-c2ccc(O)c(O)c2)oc2cc(O)c(C3OC(CO)C(O)C(O)C3O)c(O)c12 (centres undefined)	APE1 inh-1 7.9µM, WRN inhibitor inconclusive | APE1 dye cs inconclusive | EndoIV counter inactive | APE1 inh-2 3.2µM | APE1 FP inactive
CCN(CC)c1ccc(/C=C(\C#N)C(N)=O)cc1	none
CSc1cccc(NC(=O)C(c2ccccc2)N2Cc3ccccc3C2=O)c1 (centres undefined)	none (no result: APE1 inh-1, WRN inhibitor, RECQ1 helicase)
O=C(Nc1ccc(F)cc1)C1CCN(S(=O)(=O)c2ccc3c(c2)CCCN3C(=O)C2CCC2)CC1	none (no result: APE1 inh-1, WRN inhibitor, RECQ1 helicase)
Cc1cc(C(=O)N2CCC(Cc3ccccc3)CC2)c(C)o1	none (no result: RECQ1 helicase)
COCc1cc(O)c(O)c(O)c1-c1c(COC)cc(O)c(O)c1O	APE1 inh-1 0.18µM, RECQ1 helicase 1µM (no result: ERG-DNA inh, WRN inhibitor) | APE1 dye cs inactive | EndoIV counter inactive | APE1 inh-2 0.32µM | APE1 FP inactive
COc1ccccc1NC(=O)NC1(C(=O)N2CCC(C)CC2)CCCCC1	none (no result: RECQ1 helicase)
COc1ccc(OC)c(NC(=O)COc2coc(CN3CCc4ccccc43)cc2=O)c1	APE1 inh-1 inconclusive (no result: BLM helicase inh, RECQ1 helicase)
COc1ccccc1-c1cc(-n2ccnc2)ncn1	none (no result: ERG-DNA inh, WRN inhibitor)
CCOC(=O)c1sc2nc3c(SCCC(=O)O)cc(C(=O)c4cc(OC)ccc4O)cn3c(=O)c2c1C	BLM helicase inh inconclusive, APE1 inh-1 1.6µM, RECQ1 helicase inconclusive | APE1 dye cs inconclusive | EndoIV counter inactive | APE1 inh-2 2.2µM | APE1 FP inconclusive
CCn1c(CCC(=O)O)nc2cc(S(=O)(=O)N3CCOCC3)ccc21	none (no result: BLM helicase inh, RECQ1 helicase)
COCCNC(=O)c1ccc2c(c1)NC(=O)C(CS(=O)(=O)Cc1ccc(F)cc1Cl)N2 (centres undefined)	none (no result: APE1 inh-1, WRN inhibitor, RECQ1 helicase)
